The entries come from a sample that favours hits as a whole.
SF-1 inh: inhibitors of human SF-1, primary screen, cell-based, CHO-K1, Gal4-SF-1 LBD, luciferase luminescence. AID 525, 2006. CHO-K1 Gal4-SF-1 LBD luciferase reporter. Steroidogenic factor 1 (Homo sapiens), Q13285. inhibition, % at 10 µM. 0.55% of 65,000 active;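 active means inhibition above the mean inhibition of all tested compounds plus 3 SD, cut at about 48% in these data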;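 further: 0% = SF-1 transfected cells with DMSO and 100% = mock-transfected cells lacking SF-1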
Target sequence (Q13285 whole entry, looked up, the tested form may be a part): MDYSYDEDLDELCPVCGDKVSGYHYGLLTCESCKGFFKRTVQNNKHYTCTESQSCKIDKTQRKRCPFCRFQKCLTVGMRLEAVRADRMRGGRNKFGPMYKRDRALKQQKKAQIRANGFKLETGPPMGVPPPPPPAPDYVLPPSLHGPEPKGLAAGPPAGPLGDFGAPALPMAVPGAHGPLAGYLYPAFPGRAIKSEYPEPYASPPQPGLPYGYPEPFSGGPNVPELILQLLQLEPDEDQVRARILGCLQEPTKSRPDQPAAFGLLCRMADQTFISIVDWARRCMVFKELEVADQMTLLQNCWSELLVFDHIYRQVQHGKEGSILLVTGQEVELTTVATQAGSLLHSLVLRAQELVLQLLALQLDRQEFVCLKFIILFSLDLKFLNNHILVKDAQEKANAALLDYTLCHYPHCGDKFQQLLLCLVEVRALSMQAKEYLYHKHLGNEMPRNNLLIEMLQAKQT
* hit, by the source's call.

SMILES | SF-1 inh
Cc1cc(-n2c(C)cc(C(=O)CSc3ncnc4ccccc34)c2C)no1 | 70.7*
O=C(CCC1CCCCC1)NCc1ccncc1 | 15.0
Cn1cnnc1SCc1ccc(-c2ccc(Br)cc2)o1 | 5.4
COc1cccc(-n2c(SCC(=O)NCCc3ccccc3)nnc2-c2ccoc2C)c1 | 8.2
COc1ccc2[nH]c(=O)c(CN(C(=O)c3ccco3)C3CCCCC3)cc2c1 | 10.0
COc1ccc(-c2cc(C(=O)N3CCCCC3)no2)cc1OC | -76.8
CCOc1ccc(OCC)c(NC(=O)CSc2nc3c(c(=O)n(C)c(=O)n3C)n2C(C)C)c1 | -100.9
COc1ccc(C2=CSC3=NCCN23)cc1F | -7.6
Brc1ccc(-c2nc(-c3ccccc3)no2)o1 | -62.6
CC1(C)COCN1S(=O)(=O)c1ccc(C(=O)Nc2nnc(-c3ccc(Cl)s3)o2)cc1 | 64.9*
COc1ccccc1C(=O)Nc1ccc2c(c1)OCCO2 | -75.7
OC(COCC1COc2ccccc2O1)CN1CCN(c2ccccn2)CC1 (stereo not drawn) | 3.2
CCOC(=O)N1CCN(C(=O)CN(C)S(=O)(=O)c2ccc(OC)c(OC)c2)CC1 | -0.2
COc1cc2c(cc1NC(=O)CN1C(=O)NC3(CCc4ccccc43)C1=O)oc1ccccc12 (stereo not drawn) | -2.7
c1ccc(-c2noc(C34CC5CC(CC(C5)C3)C4)n2)nc1 | -85.6
O=C(c1cccs1)N1CCn2c1nc1ccccc12 | -53.2
CCOc1ccc(OCc2cccc(C(=O)N3CCOCC3)c2)cc1 | 61.6*
COc1cc(NS(=O)(=O)c2ccc(C)cc2C)cc(OC)c1OC | 61.5*
O=C(CCC1(C(=O)O)CCC(=O)NC1)NCc1ccccc1 (stereo not drawn) | -20.2
Cc1sc2nc3n(c(=O)c2c1C)Cc1ccccc1-3 | -56.1
CC(C)CCNC(=O)NC(=O)COc1ccccc1C#N | -8.4
Cc1cc(C(=O)CSc2nc3ccccc3o2)c(C)n1C1CC1 | -61.0
CN(C)C(=O)N1CCCC(C(=O)NCc2ccccc2)C1 (stereo not drawn) | -2.2
Cc1ccc(Nc2nc(N)nc(CSc3nccn3C)n2)c(C)c1 | -23.5
O=C(NC1(C(=O)NC2CCCCC2)CCCCC1)c1ccc2c(c1)OCO2 | -11.3
SMILES | SF-1 inh
CC1CCCN(c2ncnc3c2cnn3-c2ccc(Cl)cc2)C1 (stereo not drawn) | 85.5*
Cc1cc(C(=O)CSc2nncs2)c(C)n1-c1ccc2c(c1)OCO2 | -68.8
COc1ccc2cc(CCNC(=O)C3CC3)c(=O)[nH]c2c1 | -4.6
COc1ccc(OC)c(-c2cc(C(=O)NCc3ccco3)no2)c1 | 2.6
Cc1nn(-c2ccccc2)c2sc(C(=O)OC3CCOC3=O)cc12 (stereo not drawn) | 15.8
O=S(=O)(NCc1ccncc1)c1ccc(Br)s1 | 82.9*
CCC1C(=O)n2nc(-c3ccccc3)cc2N=C1C (stereo not drawn) | -91.2
O=C(CCS(=O)(=O)c1ccc(Br)cc1)N1CCN(c2ccccc2F)CC1 | 4.4
Cc1ccc(-n2ncc3c(N4CCCC4)ncnc32)c(C)c1 | -66.0
COc1ccc(C)cc1Cn1c(S(C)(=O)=O)nc2ccccc21 | 2.7
COc1nc(C)nc2c1sc(=S)n2C | -24.2
Cc1nn(-c2nc3ccccc3s2)c(C)c1Oc1ccccc1O | -57.7
Cc1ccc(C)c(NC(=O)CSc2nnc(-c3ccncc3)n2N)c1 | 0.2
O=C(c1cc(-c2cccc(O)c2)on1)N1CCN(C(c2ccccc2)c2ccccc2)CC1 | 5.4
O=C(O)c1ccccc1C1=Nc2ccc(O)cc2Oc2cc(O)ccc21 | 11.5
CCOc1cccc(C(=O)Nc2nnc(-c3ccco3)s2)c1 | -11.2
CCCCN(CCCC)S(=O)(=O)c1ccc(C(=O)Nc2nnc(CSC)o2)cc1 | 55.2*
Cc1ccc(-c2ccc(OCC(=O)N3CCOCC3)cc2)cc1 | 1.8
Cc1ccc(-n2ncc3c(=O)n(CC(=O)NCc4ccco4)cnc32)cc1C | -12.2
CCCCn1cnc2c(cnn2-c2ccc(Cl)cc2)c1=O | -64.8
O=C1OCCC1Sc1nnc(-c2ccc3c(c2)OCO3)n1-c1ccccc1 (stereo not drawn) | 3.8
COC(=O)c1cc2oc3ccccc3c2n1Cc1ccccn1 | 7.1
O=C(c1ccccc1)c1ccccc1C(=O)N1CCOCC1 | 21.7
Cc1ccc(Nc2nc(CSc3nnnn3-c3ccccc3)cs2)cc1 | 5.9
CCOC(=O)C1CCN(Cc2ccc(O)c3ncccc23)CC1 | 76.9*
SMILES | SF-1 inh
CCOc1cc(C(=O)Nc2ccc(S(=O)(=O)N3CCOCC3)cc2)cc(OCC)c1OCC | -12.5
COc1cc(C(=O)Nc2ccc(N(C)C)cc2)cc(OC)c1OC | -62.3
c1cnc2c(SCc3ccc(-c4nnco4)cc3)cccc2c1 | -62.5
COC(=O)C1=C(CN2CCCc3ccccc32)NC(=O)NC1c1ccc(F)cc1 (stereo not drawn) | 74.8*
COc1ccc(N2CC(C(=O)Nc3ccc(N4CCOCC4)cc3)CC2=O)cc1 (stereo not drawn) | 3.1
CCNc1nc(N)c(C(=O)c2ccc(Cl)s2)s1 | -31.3
Cc1c(C(=O)Nc2ccccc2)sc2nc(-c3ccccc3)cn12 | -54.3
CC1CCCN(c2ncnc3c2cnn3-c2ccccc2)C1 (stereo not drawn) | 48.2*
c1ccc(-c2csc(Nc3cccnc3)n2)nc1 | -56.6
COc1ccccc1C(=O)NCc1ccc2c(c1)OCO2 | 28.3
COc1cccc(C(=O)Cn2c(N3CCOCC3)nc3c2c(=O)n(C)c(=O)n3C)c1 | -2.1
Cc1ccc(N2C(=O)Nc3ccc(Br)cc3C2(O)C(=O)NCCCN(C)C)cc1C (stereo not drawn) | 7.6
CCN(CC)CCCN1C(=O)C(O)=C(C(=O)c2cc3cccc(OC)c3o2)C1c1ccncc1 (stereo not drawn) | -12.5
CCC1(CC)C(=O)NC(=O)NC1=NCCc1ccc(O)cc1 | 3.7
COC(=O)COc1ccc(S(=O)(=O)NCc2ccncc2)cc1 | 17.3
Cc1cc(/C=N/n2cnnc2)c(C)n1-c1ccc(OCc2ccccc2F)cc1 | 84.5*
COc1ccc(OC)c(S(N)(=O)=O)c1 | -12.7
CCCc1nnc(NC(=O)CN2C(=O)C3C4C=CC(C4)C3C2=O)s1 (stereo not drawn) | -17.8
COc1cccc2sc(Nc3nc(-c4ccccn4)cs3)nc12 | 95.6*
c1ccc(-c2nc(NCc3ccco3)c3ccccc3n2)nc1 | 75.6*
COc1cccc2cc(NC(=O)C3CCCCC3)c(=O)oc12 | -65.9
c1ccc(-c2noc(-c3ccc4ccccc4c3)n2)nc1 | 91.4*
Cc1c(-c2nc(N)nc(Nc3ccccc3)n2)oc2ccccc12 | -161.7
CCN1C(=Nc2ccc(Cl)cc2)SC/C1=C\C(=O)OC | -1.8
COc1ccc(CCNC(=O)CN2CCCc3ccccc32)cc1OC | -17.0
SMILES | SF-1 inh
c1ccc(-n2ncc3c(NC4CCCCCC4)ncnc32)cc1 | -90.9
COc1ccccc1-c1nn2c(-c3ccco3)nnc2s1 | -59.1
COC(=O)C1=C(CN2CCN(C)CC2)NC(=O)NC1c1cc(C)ccc1C (stereo not drawn) | 3.3
COc1ccc(-n2ncc3c(NCc4ccccn4)ncnc32)cc1 | -56.4
CCN1C(=O)N(CN2CCOCC2)C2C1N(CN1CCOCC1)C(=O)N2CC (stereo not drawn) | 16.5
c1ccc(-c2noc(C3CCCCC3)n2)nc1 | -55.8
c1ccc(-n2ncc3c(N4CCCCC4)ncnc32)cc1 | 68.7*
CCOC(=O)C(C)Oc1cccc2c(=O)n(CC(=O)Nc3ccc4c(c3)OCCO4)ccc12 (stereo not drawn) | 81.8*
CCC(=O)NC1(C(F)(F)F)C(=O)NC(C)=C1C#N (stereo not drawn) | 12.0
c1ccc(-c2noc(-c3ccc4c(c3)OCO4)n2)nc1 | 74.8*
CCOCCCNc1ccc(-c2ccccc2)nn1 | -58.2
COc1ccc(N=c2scc(-c3ccc(S(=O)(=O)N4CCOCC4)cc3)n2CCCO)cc1 | 64.5*

Assay outcomes: PubChem BioAssay, The Scripps Research Institute Molecular Screening Center
